Inhibition data for 27 compounds are collected here from PubChem BioAssay AID485 (The Scripps Research Institute Molecular Screening Center, 2006).

Out of some 170,000 compounds screened, about 460 (0.27%) were called active.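 The calls were made as follows: active = inhibition above the plate cutoff, the mean inhibition of test wells on that plate plus 3 SD (cut at about 28% in these data); inactive = the rest.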 The full list was thinned out, with actives kept by preference.

Sphingosine 1-phosphate receptor 3 (Homo sapiens), sequence (Q99500 whole entry, looked up): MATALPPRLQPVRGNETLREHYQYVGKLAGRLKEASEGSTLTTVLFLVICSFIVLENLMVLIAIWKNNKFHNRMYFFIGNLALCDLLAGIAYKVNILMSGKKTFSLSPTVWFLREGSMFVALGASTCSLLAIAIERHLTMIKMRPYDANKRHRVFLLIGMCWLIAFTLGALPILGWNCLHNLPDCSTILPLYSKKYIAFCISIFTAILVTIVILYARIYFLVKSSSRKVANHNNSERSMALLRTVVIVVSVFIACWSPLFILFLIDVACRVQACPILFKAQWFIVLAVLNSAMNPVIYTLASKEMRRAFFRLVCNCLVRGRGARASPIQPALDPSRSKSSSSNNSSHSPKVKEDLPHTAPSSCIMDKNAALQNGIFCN

This test concerns the target Sphingosine 1-phosphate receptor 3 (Homo sapiens) (UniProt Q99500). Kind of test: inhibition of S1P-stimulated S1P3 activation – cell-based, primary screen (AID 485).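 Also: cells challenged with S1P at its EC80 of 0.8 µM; blue over green emission ratio from cleaved BLA substrate after 4 h stimulation; 0% = S1P-stimulated wells and 100% = unstimulated DMSO-only wells.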 To be noted: CHO S1P3 NFAT-BLA reporter, FRET fluorescence, antagonist mode; at 4.98 µM; active compounds read high.
`COc1ccc(NC(=O)CN2C(=O)CSC2=O)cc1`: the inhibition is 4.71% (inactive). The figure for `CCOC(=O)C1=C(C)N=C2c3ccccc3C(=O)C2C1c1ccc(Br)cc1` (configuration not stated) is 60% (active); for `Cc1cccc2c1N(CCOc1ccccc1)C(=O)C2=O` it is -6.34% (inactive). The figure for `O=C(O)CSCc1nc2ccccc2s1` is -27.1% (inactive); for `C=CCN(c1ccccc1C(=O)NCC(=O)OCC)S(=O)(=O)c1ccc(C)cc1` it is 3.85% (inactive). With `Cc1cc(=O)oc2cc(OCC(=O)Nc3nnc(C4CC4)s3)ccc12` the figure was 6.03% (inactive). For `CC(NCc1ccccc1OC1CCCC1)c1ccccc1` (configuration not stated), the inhibition was 3.22% (inactive). As to `Cc1cccc(C(=O)Nc2ccc3c(c2)C(=O)N(CC(C)C)C3=O)c1`, the inhibition was 2.56% (inactive).

As for `O=C(N/N=C/c1c[nH]c2ccccc12)c1cc2ccccc2o1`, the inhibition was -11.5% (inactive). Turning to `CC/C(=N\NC(=S)NC(C)C)c1ccc(OC(F)F)cc1`, the inhibition is 0.35% (inactive).

With `Cc1cc(N/N=C/c2ccccc2F)c2ccccc2n1`, the inhibition is -3.58% (inactive). Take `COc1ccccc1Nc1nc(N)nc(CSC(=S)N2CCOCC2)n1`: the inhibition was 3% (inactive). As for `CC(=O)c1c(C)[nH]c(C(=O)COC(=O)c2cccc(S(=O)(=O)N(C)c3ccccc3)c2)c1C`, the inhibition was 37.9% (active). The figure for `O=C(CS(=O)(=O)Cc1ccccc1)NCC1CCCO1` (configuration not stated) is 9.8% (inactive); for `O=C(CCNc1n[nH]c(=O)[nH]c1=O)N/N=C\c1ccc(Br)cc1` it is 7.68% (inactive). With `CN(C)c1ccc(NC(=O)CSc2n[nH]c(-c3ccco3)n2)cc1` the figure was -1.38% (inactive).

Take `COc1ccc(CNC(=O)CCC(=O)Nc2nnc(C(C)C)s2)cc1`: the inhibition is -0.16% (inactive).

With `COc1ccc(N2CCN(C(=O)/C(C#N)=C/c3ccccc3)CC2)cc1`, the inhibition is -0.3% (inactive).

Turning to `O=C(N/N=C/c1ccc([N+](=O)[O-])o1)c1cccc(S(=O)(=O)N2CCOCC2)c1`, the inhibition was 8.39% (inactive). The figure for `CCOc1ccc2sc(NS(=O)(=O)c3ccc(N)cc3)nc2c1` is -8.22% (inactive); for `CCOC(=O)C1=NOC(Cn2cc(C(C)=O)c(=O)[nH]c2=O)C1` (configuration not stated) it is -0.07% (inactive); for `CCOc1cc(N2CCOCC2)c(OCC)cc1NC(=O)c1ccc(C)s1` it is 2.86% (inactive).

`COc1ccc(CCNC2=CC(=O)CC(C)(C)C2)cc1`: the inhibition was -7.01% (inactive). The figure for `Cc1cc(C(C)(C)C)cc(S(=O)(=O)Nc2ccc(C(=O)O)cc2)c1C` is -12.2% (inactive); for `CCn1c(-c2cccnc2Cl)nc2cc(C)c(C)cc21` it is -10.7% (inactive); for `COc1cccc(CC2(CO)CCCN(Cc3nc(-c4cccs4)oc3C)C2)c1` (configuration not stated) it is -7.51% (inactive). In the case of `S=C(NCc1ccco1)Nc1ccc2c(c1)OCCO2`, the inhibition is -9.96% (inactive).
